Test results published in PubChem BioAssay AID624288 (National Center for Advancing Translational Sciences (NCATS), 2012).
Hit rate of the full screen: of about 340,000 compounds, about 1,400 (0.41%) were called active. Inconclusive results (about 4%) are left out. Calls follow the shape of the full dose curve; cell line not stated here. For the sample, actives were picked, then their nearest neighbours and some compounds at random.

assay: qHTS for Antagonists of gsp, the Etiologic Mutation Responsible for Fibrous Dysplasia/McCune-Albright Syndrome: qHTS; details: gsp-mutant cells, cAMP HTRF, 30 min; series mostly up to 76.9 µM; activity change, negative = inhibition: at the top concentration; also: nearly all actives have a fitted effect of over 65% in size
Outline: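 Measurement of cellular cAMP by homogeneous time-resolved fluorescence following a 30 min compound exposure at 37C. The PDE inhibitor […] was present throughout; the assay buffer was DPBS with 0.05% BSA and 0.005% Tween 20.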
% is scaled to controls: 0 for no effect and ±100 for the full control effect; potency is read from the fitted curve at half-maximal effect.

Compound	Potency	activity change, negative = inhibition
CCc1ccc(C(=O)NNC(=O)C2CCN(c3ncnc4sc(C)c(C)c34)CC2)cc1	–	-20% (inactive)
O=c1c2ccccc2c(-c2ccccc2)nn1-c1ccccn1	–	-1.84% (inactive)
CN(O)C(=S)c1ccccc1	–	9.75% (inactive)
O=C(O)c1ccc(NS(=O)(=O)c2ccc3c(c2)C(=O)c2cc(S(=O)(=O)Nc4ccc(C(=O)O)cc4)ccc2-3)cc1	–	0.663% (inactive)
CCN(C(=O)C1CCCN(c2nc(-c3ccc(OC)cc3)no2)C1)c1ccc(OC)cc1 (stereo not drawn)	35.5 µM (active)	–
COc1ccc(/C=N/NC(=O)Nc2ccc3nsnc3c2)c(OC)c1	–	-3.26% (inactive)
COc1ccc(/C=C2\SC(=S)N(CCCC(=O)NC3CCCC3)C2=O)cc1OC	–	-9.03% (inactive)
O=C(NC(Nc1nc2ccc([N+](=O)[O-])cc2s1)(C(F)(F)F)C(F)(F)F)c1ccccc1	3.98 µM (active)	–
Cc1nn(Cc2ccc(F)cc2)c(C)c1NC(=O)c1cccnc1Cl	–	-12.7% (inactive)
O=C(Nc1ccc(Cl)cc1)c1cccc(OC(=S)N2CCOCC2)c1	–	-15.7% (inactive)
CCCCCCCCNS(=O)(=O)CCNC1CCCCC1	–	5.09% (inactive)
Cc1cc(C)c2oc(C(=O)Nc3ccc(S(=O)(=O)Nc4nccc(C)n4)cc3)cc(=O)c2c1	–	0.826% (inactive)
COc1ccc(N(C)S(=O)(=O)c2ccc3c(c2)CC(C)N3C(=O)C2CC2)c(OC)c1 (stereo not drawn)	31.6 µM (active)	–
Nc1cc(=O)n(Cc2ccccc2)c(=O)n1Cc1ccccc1	–	-4.98% (inactive)
COC(=O)Cc1c(-c2[nH]c3ccccc3c2CC(=O)OC)[nH]c2ccccc12	–	-8.15% (inactive)
CCOC(=O)c1ccc2[nH]c(C)c(CN3CCN(C)CC3)c(=O)c2c1	–	4.58% (inactive)
CC(C)[C@@H](C(=O)OCC(=O)c1ccc2c(c1)NC(=O)CO2)N1C(=O)c2ccccc2C1=O	–	-7.63% (inactive)
COc1cc(Cl)c(S(=O)(=O)n2cnc(C)c2)cc1Cl	–	8.27% (inactive)
Cc1ccc(NC(=O)C(C)OC(=O)C2CC3CCCC(C2)C3=O)cc1S(=O)(=O)N1CCOCC1 (stereo not drawn)	–	-2.68% (inactive)
C[C@H](O)[C@@H]1C(=O)N2CCc3ccc(N4CCOCC4)cc3[C@@H]2C[C@@H]1N(C)C(=O)C(C)(C)C	–	1.14% (inactive)
Cc1ccc2c(O)c(Cc3ccccc3)c(=O)[nH]c2n1	–	4.19% (inactive)
CCn1nccc1C(=O)Nc1ccc(Cl)c(Cl)c1	–	-12.3% (inactive)
CNN/C(N=Cc1ccc([N+](=O)[O-])s1)=N\S(=O)(=O)c1cc(C)c(Cl)cc1SCc1ccccc1	–	7.48% (inactive)
O=C1C[C@@H]2c3c(cccc3CN1Cc1ccccc1)C[C@@H](O)[C@H]2O	–	10.4% (inactive)
O=C(COC(=O)c1ccc(O)cc1O)NC(=O)c1ccccc1	–	-6.71% (inactive)

Compound	Potency	activity change, negative = inhibition
O=C(CNC(=O)c1cc(S(=O)(=O)N2CCOCC2)ccc1N1CCCC1)Nc1ccc(F)c(F)c1	–	-2.71% (inactive)
CCCCC(=O)NC(c1ccc(OC)c(OC)c1)c1ccc2cccnc2c1O (stereo not drawn)	–	-9.19% (inactive)
O=S1(=O)CSCS(=O)(=O)C1	–	13.5% (inactive)
Cc1sc2ncnc(N3CCC(C(=O)Nc4nc5ccc(Cl)cc5s4)CC3)c2c1C	–	-7.28% (inactive)
O=C(O)c1ccc(-n2nc(-c3ccccc3)c3ccccc3c2=O)cc1	44.7 µM (active)	–
CSc1ncccc1C(=O)Nc1ccc(C)cn1	–	-0.85% (inactive)
COCC(=O)N(C)[C@H]1C[C@H]2c3cc(Oc4ccccc4C)ccc3CCN2C(=O)[C@H]1[C@H](C)O	–	-3.43% (inactive)
C=CCn1c(=O)n(C)c2c(=O)n(C)c(=O)n(C)c21	–	11% (inactive)
COc1ccc(-c2oc3ncn(Cc4ccco4)c(=N)c3c2-c2ccc(OC)cc2)cc1	50.1 µM (active)	–
CCc1nc(C)cn1S(=O)(=O)c1cc([N+](=O)[O-])ccc1Cl	–	3% (inactive)
C(=N\N1CCN(c2ccccn2)CC1)/C1=C(N2CCOCC2)C(=C/c2ccccc2)/CC1	–	-4.31% (inactive)
Cc1c[n+]([O-])ccc1[N+](=O)[O-]	–	-4.07% (inactive)
COc1ccc(-c2sc3ccc(OC)cc3c2C#Cc2ccccn2)cc1	28.2 µM (active)	–
COc1cc(C(=O)CCc2ccc3c(c2)OCO3)cc(OC)c1OC	–	11.8% (inactive)
O=S(=O)(Nc1ccc2ccccc2c1)N1CCCCC1	–	-8.9% (inactive)
C=CCSc1nsc(NC(=O)Nc2cccc(C(C)=O)c2)n1	28.2 µM (active)	–
COc1ccc(/C=C2\SC(=S)N(CC(=O)NNC(=O)c3ccncc3)C2=O)cc1	–	-14.4% (inactive)
CCOC(=O)N1CCN(C(=O)c2ccc(CN(c3ccc(C)c(C)c3)S(C)(=O)=O)cc2)CC1	22.4 µM (active)	–
CC(=O)N1CCCc2cc(S(=O)(=O)N3CCCC(C(=O)N4CCN(c5cccc(Cl)c5)CC4)C3)ccc21 (stereo not drawn)	28.2 µM (active)	–
CN(CC(=O)O)S(=O)(=O)c1ccc2oc3ccccc3c2c1	–	-8.22% (inactive)
COc1ccc(N)c(C)c1	–	-4.59% (inactive)
CC(C)c1c(C(=O)N/N=C/c2ccc(-c3ccccc3)cc2)nnn1-c1nonc1N	–	0.139% (inactive)
CC(=O)OC1CCC2C3CCC4=C(CC(F)C(=O)C4)C3CCC12C (stereo not drawn)	–	5.21% (inactive)
COc1ccc(/C=C2\SC(=O)N(CCC(=O)NC3CCS(=O)(=O)C3)C2=O)cc1 (stereo not drawn)	–	-10.6% (inactive)
COC(=O)C1CC2=C(CC(C)(C)CC2=O)N(c2ccccc2)C1=O (stereo not drawn)	–	9.37% (inactive)

Compound	Potency	activity change, negative = inhibition
CC(=O)Nc1ccc(NC(=O)CSc2nnc(C3CC3)n2-c2ccccc2)cc1	–	18.3% (inactive)
Cc1ccc(C)c(N2CCN(C(=O)CCc3nc4ccccc4[nH]3)CC2)c1	–	-22.8% (inactive)
CC(C)=CCc1ccc(O)c(=O)cc1C(C)C	–	9.99% (inactive)
COc1cc(/C=C/c2ccc(/C=C/c3cc(OC)c(OC)c(OC)c3)cc2)cc(OC)c1OC	–	7.14% (inactive)
CSc1ncccc1C(=O)Nc1ccc2c(c1)OCO2	–	-1.29% (inactive)
O=C1NC(=O)C(CCc2ccccc2)(c2ccccc2)N1 (stereo not drawn)	–	11.4% (inactive)
O=c1c2ccccc2c(-c2ccc(F)cc2)nn1-c1ccc(C(F)(F)F)cc1	–	-3.36% (inactive)
COc1ccc(/C=C/C(=O)c2ccc(NS(=O)(=O)c3ccc(C)cc3)cc2)cc1O	–	-4.56% (inactive)
COc1ccc(-c2nnc(SCC(=O)Nc3cccnc3Cl)n2C)cc1	–	-1.39% (inactive)
CC(C)CN1CC(C)C(=O)N(c2ccccc2)C1=S (stereo not drawn)	–	5.08% (inactive)
O=C(O)c1ccccc1/C=N/Nc1ccc(S(=O)(=O)Nc2ccc(Cl)cc2)cc1[N+](=O)[O-]	–	4.56% (inactive)
Cc1ccc(C)c(N2CCN(C(=O)CCCCCn3c(=S)[nH]c4ccc(N5CCOCC5)cc4c3=O)CC2)c1	28.2 µM (active)	–
O=C(Nc1c[nH]c(=O)[nH]c1=O)OCc1ccccc1	–	1.53% (inactive)
CS(=O)(=O)N(CC(=O)Nc1ccc(Cl)c(Cl)c1)C1CCCCC1	–	-26.2% (inactive)
O=C(CCCN1C(=O)/C(=C/c2ccccc2)SC1=S)Nc1ccc(O)cc1	–	-13.4% (inactive)
CN(C(=O)c1cccc(NC(=O)Cc2ccc(NC(=O)C3CCCN(C(=O)C4CCCC4)C3)cc2)c1)C1CCC1 (stereo not drawn)	–	-9.96% (inactive)
CS(=O)(=O)c1ccc2nc(NC(=O)C3C4C=CC(C4)C3C(=O)O)sc2c1 (stereo not drawn)	–	-1.75% (inactive)
COc1ccc(NC(=O)C2=CC(c3ccc(OC)c(OC)c3)=NS(=O)(=O)N2C)cc1	39.8 µM (active)	–
O=C(CCCCCn1c(=S)[nH]c2cc3c(cc2c1=O)OCO3)N1CCN(c2ccc(F)cc2)CC1	–	6.67% (inactive)
COc1ccc(C(=O)NC2CCCc3c2cnn3-c2cccc(C)c2C)c(OC)n1 (stereo not drawn)	39.8 µM (active)	–
CC(=O)OCC1(O)CC23CCC4c5ccoc5CCC4(C)C2CCC1C3 (stereo not drawn)	–	-6.12% (inactive)
Nc1nonc1-n1nnc(C(=O)N/N=C/C2CCCCC2)c1-c1ccccc1	–	12.5% (inactive)
O=C(COC(=O)c1ccccc1)Nc1cccc(S(=O)(=O)N2CCOCC2)c1	–	-5.44% (inactive)
COc1cc(C(=O)N2CCN(S(=O)(=O)c3ccc(C(C)C)cc3)CC2)ccc1OCC(=O)N1CCOCC1	–	-14.8% (inactive)
C(=N/Nc1cc(N2CCOCC2)nc(N2CCOCC2)n1)/c1ccccc1	–	-27.6% (inactive)

Compound	Potency	activity change, negative = inhibition
O=C1Nc2ccc(Br)cc2/C1=N/N=C/C1=C(N2CCOCC2)C(=C\c2ccccc2)/CC1	–	-18.1% (inactive)
Cc1cccc(NC(=O)CSc2nnc(-c3ccco3)o2)c1	–	16% (inactive)
Cc1nn(Cc2ccc(F)cc2)c(C)c1NC(=O)c1noc2c1CCc1ccccc1-2	35.5 µM (active)	–
C(#CCN1CCOCC1)CCCN1CCOCC1	–	8% (inactive)
COc1ccc(/C=C2\SC(=O)N(CCC(=O)NCCCn3ccnc3)C2=O)cc1	–	-8.39% (inactive)
COc1ccc(C(=O)OCC(=O)c2ccc(C)c(S(=O)(=O)N3CCOCC3)c2)cc1OC	28.2 µM (active)	–
Cc1cc2ccccn2c1C(=O)c1cccc(F)c1	–	7.18% (inactive)
Fc1ccc2[nH]c3c(N4CCSCC4)ncnc3c2c1	28.2 µM (active)	–
Cc1ccc(NC(=O)Nc2nnc(-c3ccncc3)s2)cc1	50.1 µM (active)	–
O=C(Nc1nnc(S(=O)(=O)N2CCCCCC2)s1)c1cccc(Br)c1	28.2 µM (active)	–
O=C(NN=CC=Cc1ccccc1)C(O)C(O)C(=O)NN=CC=Cc1ccccc1 (stereo not drawn)	–	8.92% (inactive)
COc1ccc(/C=C/C(=O)N2CCCC2)cc1OC	–	-20.9% (inactive)
Cc1c(NS(=O)(=O)c2cccc(C(=O)Nc3ccc(SC(F)F)cc3)c2)c(=O)n(-c2ccccc2)n1C	–	-25.1% (inactive)
COc1ccc(S(=O)(=O)N2CCc3ccccc32)cc1C(=O)Nc1cc(S(C)(=O)=O)ccc1Cl	–	-27.5% (inactive)
Cc1cc(C(=O)Nc2c(C)nn(Cc3ccccc3)c2C)on1	–	7.49% (inactive)
O=C1/C(=C\c2ccc(O)cc2)CCC1CNc1ccc(Cl)cc1 (stereo not drawn)	–	-3.99% (inactive)
COc1cccc(C2c3[nH]c4ccccc4c3CCN2Cc2cccc(C)n2)c1 (stereo not drawn)	39.8 µM (active)	–
CCCc1ccc(-c2c(C)sc(NC(=O)c3ccnn3C)c2C#N)cc1	20 µM (active)	–
Cc1ccc(S(=O)(=O)N2CCC(C(=O)N3CCCCCCC3)CC2)cc1	–	-1.88% (inactive)
Cc1ccnc(NS(=O)(=O)c2ccc(NC(=O)c3oc4ccccc4c3C)cc2)n1	–	-23.2% (inactive)
Cc1ccc(/C=C2/SC(=S)N(CCC(=O)NCCCN3CCOCC3)C2=O)cc1	–	3.12% (inactive)
O=C(Nc1cccc(S(=O)(=O)Nc2ccc(Cl)cc2)c1)c1ccc2c(c1)OCCO2	35.5 µM (active)	–
COc1cccc(C(=O)Nc2nc3ccc(S(C)(=O)=O)cc3s2)c1	–	1.97% (inactive)
